From PubChem BioAssay (NCI)
About 83,000 compounds went through this panel and 20% of them were active in at least one assay; those are over-represented in the sample as a whole.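 Cells were grown in 96-well plates and exposed to the test compound at a single concentration for 48 hours; results are reported as percent growth, with values below 10 considered active.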 Calls of active or inactive are those of the source.

test system: HL-60(TB) leukemia; experiment: NCI-60 one-dose screen, 48 h (100 = growth as untreated, 0 = no growth, -100 = all killed); settings: 10 µM unless noted

Row | Structure (SMILES) | growth
1 | COc1cc2cc(C(=O)Nc3ccccc3)c(N)nc2cc1OC | -42.1% (active)
2 | Cc1cc(-c2ccccc2)cc(SC#N)[n+]1[O-] | 7.14% (active)
3 | N#CSCc1c(Cl)cccc1Cl | 88.9% (inactive)
4 | O=S(=O)(Oc1ccc(-c2ccc3sccc3c2)cc1)c1ccccc1 | 99.6% (inactive)
5 | CCOC(=O)c1c(CN2CCN(C)CC2)nc2ccc(Cl)cc2c1-c1ccccc1 | 26.5% (inactive)
6 | CCCCCCCCCCCCC[C@H](O)C[C@H](O)[C@H](C)N | 54.8% [1.25 µM] (inactive)
7 | COc1ccc(Cn2nc(-c3cc(OC)c(OC)c(OC)c3)c3c2CCc2cnoc2-3)cc1OC | 16.3% (inactive)
8 | Clc1ccc(-c2noc(/C=C\c3ccccc3)n2)cc1 | 94% (inactive)
9 | NCCn1cc(-c2nc(-c3c[nH]c4ncccc34)cs2)c2cc(F)ccc21 | 62% (inactive)
10 | Cc1cc(Nc2cc(N3CCN(C)CC3)nc(Sc3ccc(NC(=O)C4CC4)cc3)n2)n[nH]1 | 11.2% (inactive)
11 | CCOC(=O)c1c(Cl)c2c(n1Cc1cc(OC)cc(OC)c1)-c1oncc1CCC2 | 0.728% (active)
12 | CCN(CC)c1ccc(CNc2cc(C)nc3ccccc23)cc1 | 81.1% (inactive)
13 | OCCNc1nccc(N2CCN(c3ccnc4cc(Cl)ccc34)CC2)n1 | 47.8% (inactive)
14 | O=C1CCc2c(sc3[nH]c(=S)n(Cc4ccc(Cl)cc4)c(=O)c23)C1 | -5.26% (active)
15 | Clc1cc(Cl)c(Cl)c(-c2nc(-c3cccnc3)cs2)c1 | -3.35% (active)
16 | CCn1c(Sc2nnc(NC(C)=O)s2)nc2c1c(=O)n(C)c(=O)n2C | 124% (inactive)
